Experimental data: the supplement of paper PMC10849652
The full data set covers some 7,900 targets. This sample favours those with a hit. About 0.6% of all pairs of compound and target were hits.

Columns and labels:
Test in all cases: log2 fold change, soluble protein after heating vs DMSO (PISA); higher = thermal stabilisation; K562 cells, 10 uM, 30 min; active = over 0.2 and 3.5 SD of the protein, either way, in both replicates (recomputed)
bafetinib = compound: Cc1ccc(NC(=O)c2ccc(CN3CC[C@H](N(C)C)C3)c(C(F)(F)F)c2)cc1Nc1nccc(-c2cncnc2)n1 [bafetinib]
Method in brief: (§1)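 Soluble protein was quantified by TMTpro 16plex LC-MS/MS after channel sums were equalised. It was obtained as the supernatant after 21,000xg for 90 min from pooled aliquots of K562 cells (2×10^6 cells/mL, 10 μM compound, 30 min) heated for 3 min across 48°C-58°C and extracted in PBS with 0.5% NP-40 at 4°C. Thermal stability values are relative to control samples and come from duplicates. They are given as log2 fold changes.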

[1] = compound: Cc1cccc(CC(=O)N2CCc3c2ccc(-c2cn(C)c4ncnc(N)c24)c3F)n1
Method in brief: as §1

nilotinib = compound: Cc1cn(-c2cc(NC(=O)c3ccc(C)c(Nc4nccc(-c5cccnc5)n4)c3)cc(C(F)(F)F)c2)cn1 [nilotinib]
Method in brief: as §1

[2] = compound: Cc1nc(Nc2n[nH]c3c2CN(C(=O)N[C@H](CN(C)C)c2ccccc2)C3(C)C)c2sccc2n1
Method in brief: as §1

[3] = compound: Cc1ncc(-c2ccnc(Nc3ccc(S(C)(=O)=O)cc3)n2)n1C(C)C
Method in brief: as §1

[4] = compound: Cn1cc(-c2ccc3c(c2)CCN3C(=O)Cc2cccc(C(F)(F)F)c2)c2c(N)ncnc21
Method in brief: as §1

tipifarnib = compound: Cn1cncc1[C@@](N)(c1ccc(Cl)cc1)c1ccc2c(c1)c(-c1cccc(Cl)c1)cc(=O)n2C [tipifarnib]
Method in brief: as §1

mubritinib = compound: FC(F)(F)c1ccc(/C=C/c2nc(COc3ccc(CCCCn4ccnn4)cc3)co2)cc1 [mubritinib]
Method in brief: as §1

[5] = compound: NC(=O)c1cnc(N[C@@H]2CCCC[C@@H]2N)nc1Nc1cccc(-n2nccn2)c1
Method in brief: as §1

[6] = compound: NC1(c2ccc(-c3nc4ccn5c(=O)[nH]nc5c4cc3-c3ccccc3)cc2)CCC1
Method in brief: as §1

[7] = compound: NCC(=O)Nc1ccc(-n2nc(C(F)(F)F)cc2-c2ccc3c(ccc4ccccc43)c2)cc1
Method in brief: as §1

vorinostat = compound: O=C(CCCCCCC(=O)Nc1ccccc1)NO [vorinostat]
Method in brief: as §1

silmitasertib = compound: O=C(O)c1ccc2c(c1)nc(Nc1cccc(Cl)c1)c1ccncc12 [silmitasertib]
Method in brief: as §1

dasatinib = compound: Cc1nc(Nc2ncc(C(=O)Nc3c(C)cccc3Cl)s2)cc(N2CCN(CCO)CC2)n1 [dasatinib]
Method in brief: as §1

[8] = compound: Cn1cc(-c2ccc3nnc(C(F)(F)c4ccc5ncccc5c4)n3n2)cn1
Method in brief: as §1

[9] = compound: NC(=O)Nc1cc(-c2cccc(F)c2)sc1C(=O)N[C@H]1CCCNC1
Method in brief: as §1

entinostat = compound: Nc1ccccc1NC(=O)c1ccc(CNC(=O)OCc2cccnc2)cc1 [entinostat]
Method in brief: as §1

citarinostat = compound: O=C(CCCCCCNC(=O)c1cnc(N(c2ccccc2)c2ccccc2Cl)nc1)NO [citarinostat]
Method in brief: as §1

[10] = compound: c1cc(OCCN2CCCCC2)cc(-c2n[nH]c3ccc(-c4nnc[nH]4)cc23)c1
Method in brief: as §1

[11] = compound: O=C1NC(=O)C(c2cnc3ccccn23)=C1c1cn2c3c(cc(F)cc13)CN(C(=O)N1CCCCC1)CC2
Method in brief: as §1

Measured: log2 fold change

MOB3B (UniProt Q86TA1)
UniProt Q86TA1, sequence (Q86TA1 whole entry, looked up): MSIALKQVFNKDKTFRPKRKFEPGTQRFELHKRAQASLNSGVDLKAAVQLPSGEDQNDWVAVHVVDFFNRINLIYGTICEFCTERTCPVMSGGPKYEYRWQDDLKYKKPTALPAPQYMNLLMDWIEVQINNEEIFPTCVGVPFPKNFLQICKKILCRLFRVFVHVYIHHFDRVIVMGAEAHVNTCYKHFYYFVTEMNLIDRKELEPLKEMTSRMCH
inactive: bafetinib -0.023 | [1] 0.034 | nilotinib -0.168 | [2] -0.397 | [3] 0.032 | [4] 0.222 | tipifarnib 0.01 | mubritinib 0.109 | [5] -0.082 | [6] -0.288 | [7] -0.021 | vorinostat -0.049 | silmitasertib -0.023

NCBP2AS2 (UniProt Q69YL0)
UniProt Q69YL0, sequence (Q69YL0 whole entry, looked up): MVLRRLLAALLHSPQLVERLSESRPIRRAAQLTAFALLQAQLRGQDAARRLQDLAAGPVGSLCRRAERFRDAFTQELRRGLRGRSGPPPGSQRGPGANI
active: bafetinib -0.504
inactive: [1] -0.018 | nilotinib 0 | [2] 0.045 | dasatinib -0.021 | [3] 0.031 | [4] 0.002 | [8] 0.021 | tipifarnib -0.001 | mubritinib 0.006 | [9] -0.21 | [5] -0.161 | [6] -0.312 | [7] -0.157 | entinostat -0.004 | vorinostat 0.024 | citarinostat 0 | silmitasertib 0.024 | [10] -0.046

NDUFA7 (UniProt O95182)
UniProt O95182, sequence (O95182 whole entry, looked up): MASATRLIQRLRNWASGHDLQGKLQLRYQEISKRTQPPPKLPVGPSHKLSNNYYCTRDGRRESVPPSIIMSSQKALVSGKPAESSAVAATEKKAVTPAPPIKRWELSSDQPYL
active: mubritinib 0.247
inactive: bafetinib -0.056 | [1] 0.124 | nilotinib 0.016 | [2] -0.025 | dasatinib -0.145 | [3] -0.059 | [4] -0.005 | [8] -0.061 | tipifarnib 0.002 | [9] 0.019 | [5] 0.005 | [6] -0.108 | [7] -0.059 | entinostat 0 | vorinostat 0.012 | citarinostat 0.008 | silmitasertib -0.037 | [11] -0.047 | [10] -0.039

MSL1 (UniProt Q68DK7)
UniProt Q68DK7, sequence (Q68DK7 whole entry, looked up): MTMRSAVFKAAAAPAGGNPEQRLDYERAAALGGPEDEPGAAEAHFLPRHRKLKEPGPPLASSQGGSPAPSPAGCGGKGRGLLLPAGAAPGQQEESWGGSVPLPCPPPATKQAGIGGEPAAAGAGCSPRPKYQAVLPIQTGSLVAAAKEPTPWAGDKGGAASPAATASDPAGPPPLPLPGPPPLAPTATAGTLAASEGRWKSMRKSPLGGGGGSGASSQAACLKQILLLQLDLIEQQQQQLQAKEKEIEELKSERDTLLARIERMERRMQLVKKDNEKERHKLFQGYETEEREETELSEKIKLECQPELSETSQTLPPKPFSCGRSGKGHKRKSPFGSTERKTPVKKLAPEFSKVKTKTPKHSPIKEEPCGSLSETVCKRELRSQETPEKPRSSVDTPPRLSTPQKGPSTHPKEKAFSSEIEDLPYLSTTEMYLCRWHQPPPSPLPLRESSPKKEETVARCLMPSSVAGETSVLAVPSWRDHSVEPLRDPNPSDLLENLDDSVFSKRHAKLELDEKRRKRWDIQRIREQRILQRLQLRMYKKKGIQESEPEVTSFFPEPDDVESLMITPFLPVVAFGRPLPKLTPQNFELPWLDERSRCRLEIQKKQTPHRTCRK
inactive: bafetinib -0.056 | [1] 0.172 | nilotinib 0.004 | [2] 0.068 | dasatinib 0.014 | [3] -0.042 | [8] -0.019 | tipifarnib -0.065 | mubritinib 0.148 | [9] -0.032 | [5] -0.085 | [6] -0.024 | [7] -0.036 | entinostat 0.016 | vorinostat 0.104 | citarinostat 0.047 | silmitasertib -0.152 | [11] -0.153 | [10] 0.017

NIPSNAP3B (UniProt Q9BS92)
UniProt Q9BS92, sequence (Q9BS92 whole entry, looked up): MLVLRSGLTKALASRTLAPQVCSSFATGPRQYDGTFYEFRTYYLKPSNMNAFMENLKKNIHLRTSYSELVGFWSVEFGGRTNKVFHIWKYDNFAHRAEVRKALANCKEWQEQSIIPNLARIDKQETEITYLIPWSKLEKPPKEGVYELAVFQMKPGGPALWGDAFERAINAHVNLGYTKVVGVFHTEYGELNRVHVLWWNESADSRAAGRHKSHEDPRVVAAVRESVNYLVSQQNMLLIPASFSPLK
inactive: bafetinib -0.085 | [1] -0.054 | nilotinib -0.029 | [2] 0.01 | dasatinib -0.044 | [3] 0.013 | [4] 0.109 | tipifarnib -0.018 | mubritinib 0.083 | [9] 0.279 | [5] 0.011 | [6] -0.069 | [7] 0.053 | entinostat -0.001 | vorinostat -0.064 | citarinostat 0.137 | silmitasertib -0.022 | [10] -0.09

NR2C2AP isoform 2 (UniProt Q86WQ0)
UniProt Q86WQ0, sequence (Q86WQ0 whole entry, looked up): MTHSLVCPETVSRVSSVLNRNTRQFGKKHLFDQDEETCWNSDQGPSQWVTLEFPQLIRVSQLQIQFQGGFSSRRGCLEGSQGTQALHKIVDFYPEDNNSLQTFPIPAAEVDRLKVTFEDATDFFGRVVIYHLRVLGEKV
inactive: bafetinib 0.037 | [1] 0.03 | nilotinib -0.072 | [2] 0.003 | dasatinib -0.095 | [3] -0.008 | [4] 0.028 | [8] -0.016 | tipifarnib 0.007 | mubritinib 0.072 | [9] -0.082 | [5] -0.131 | [6] -0.05 | [7] -0.094 | entinostat -0.02 | vorinostat -0.027 | citarinostat 0.079 | silmitasertib 0.062 | [11] -0.092 | [10] -0.035

MMADHC (UniProt Q9H3L0)
UniProt Q9H3L0, sequence (Q9H3L0 whole entry, looked up): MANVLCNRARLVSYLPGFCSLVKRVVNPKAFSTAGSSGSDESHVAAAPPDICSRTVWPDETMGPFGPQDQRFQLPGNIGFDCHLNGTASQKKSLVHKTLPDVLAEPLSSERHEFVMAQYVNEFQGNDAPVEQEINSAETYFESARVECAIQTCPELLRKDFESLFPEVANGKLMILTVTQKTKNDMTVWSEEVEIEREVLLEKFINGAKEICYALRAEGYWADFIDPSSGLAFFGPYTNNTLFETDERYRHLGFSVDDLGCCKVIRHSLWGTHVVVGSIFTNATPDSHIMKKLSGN
inactive: bafetinib 0.038 | [1] 0.054 | nilotinib -0.068 | [2] -0.173 | dasatinib -0.155 | [3] 0.023 | [4] -0.138 | [8] -0.063 | tipifarnib 0.024 | mubritinib -0.005 | [5] 0.035 | [6] 0.014 | [7] 0.057 | vorinostat 0.157 | citarinostat 0.141 | silmitasertib 0.031 | [10] 0.031

NMU (UniProt P48645)
UniProt P48645, sequence (P48645 whole entry, looked up): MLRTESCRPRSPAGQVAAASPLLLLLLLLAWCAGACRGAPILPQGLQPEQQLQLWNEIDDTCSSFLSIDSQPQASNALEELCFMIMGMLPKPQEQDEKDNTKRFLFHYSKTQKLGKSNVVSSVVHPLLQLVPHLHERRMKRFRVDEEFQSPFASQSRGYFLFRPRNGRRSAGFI
inactive: bafetinib -0.01 | [1] 0.152 | nilotinib 0.011 | [2] -0.022 | dasatinib 0.16 | [3] -0.012 | [4] -0.394 | [8] -0.11 | tipifarnib 0.276 | [5] -0.023 | [7] 0.132 | vorinostat 0.041 | citarinostat 0.043 | [11] 0.144 | [10] -0.08

P4HA2 (UniProt O15460)
UniProt O15460, sequence (O15460 whole entry, looked up): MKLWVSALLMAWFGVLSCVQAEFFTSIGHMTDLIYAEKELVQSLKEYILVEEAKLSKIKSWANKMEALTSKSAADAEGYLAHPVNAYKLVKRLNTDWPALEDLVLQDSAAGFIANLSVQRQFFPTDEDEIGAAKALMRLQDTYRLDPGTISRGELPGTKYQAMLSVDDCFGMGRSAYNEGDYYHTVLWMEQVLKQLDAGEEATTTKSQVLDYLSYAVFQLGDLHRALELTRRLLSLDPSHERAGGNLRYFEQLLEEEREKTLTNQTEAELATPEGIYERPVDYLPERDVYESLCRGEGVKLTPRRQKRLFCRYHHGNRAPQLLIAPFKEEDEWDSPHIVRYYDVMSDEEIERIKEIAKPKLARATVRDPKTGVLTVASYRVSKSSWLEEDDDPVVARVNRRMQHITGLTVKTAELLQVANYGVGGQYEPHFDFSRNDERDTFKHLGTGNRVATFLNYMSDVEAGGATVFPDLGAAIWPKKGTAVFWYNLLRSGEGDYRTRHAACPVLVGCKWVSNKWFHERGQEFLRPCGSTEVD
inactive: bafetinib 0.012 | [1] -0.007 | nilotinib 0.056 | [2] 0.04 | dasatinib -0.057 | [3] -0.008 | [4] -0.102 | [8] -0.02 | tipifarnib 0.007 | mubritinib -0.059 | [9] -0.034 | [6] -0.129 | [7] 0.063 | entinostat -0.104 | vorinostat -0.047 | citarinostat -0.019 | silmitasertib 0.025 | [11] 0.201 | [10] -0.021
